PubChem BioAssay (NCATS)
Results filed as inconclusive are left out. A number with no mark means an inactive call. Activity calls are given as the source filed them. Calls follow the shape of the dose curve; as a rule, active = well fitted inhibition curve with a large enough effect; inconclusive = small, poorly fitted or top-dose-only effect; inactive = flat fitted curve, though single readings scatter.

assay: P-glycoprotein substrates identified in KB-8-5-11 adenocarcinoma cell line, qHTS therapeutic library screen (AID 1346987); details: KB-8-5-11 (P-gp overexpressing) viability, CellTiter-Glo, 72 h; series mostly up to 44.5 µM; activity change, negative = cytotoxicity: at the top concentration; also: nearly all actives have a fitted effect of over 65% in size
In short: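 Compounds are pinned in dose-response onto KB-8-5-11 cells (500 cells/well, colchicine-free medium) and left 72 h at 37 degree C. CellTiter-Glo luminescence then yields AC50 values.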
% is scaled to controls: 0 for no effect and ±100 for the full control effect; potency is read from the fitted curve at half-maximal effect.

Structure (SMILES)	Potency	activity change, negative = cytotoxicity	outcome
CC(Oc1ccc2[nH]nc(/C=C/c3cnn(CCO)c3)c2c1)c1c(Cl)cncc1Cl (centres undefined)	1030 nM (active)	–	–
CC1(C)CC(NC(=O)C(=O)Nc2ccc(Br)cc2)CC(C)(C)N1	–	4.11%	–
CC1OC(OC2C(C)OC(OC3C(O)C(CO)OC(O[C@H]4CC[C@@]5(C)C(CC[C@]6(C)C5CC=C5C7[C@@H](C)[C@H](C)CC[C@]7(C(=O)O)CC[C@]56C(=O)O)C4(C)C)C3O)C(O)C2O)C(O)C(O)C1O (some centres undefined)	–	–	inactive [at 9.29 µM]
COC1CC(O[C@H]2CC[C@@]3(C)C(=CC[C@]4(O)C3[C@H](OC(C)=O)[C@@H](OC(=O)c3ccccc3)[C@]3(C)[C@@H](C(C)=O)CC[C@@]34O)C2)OC(C)C1OC1CC(OC)C(OC2CC(OC)C(OC3OC(C)C(OC4OC(CO)C(O)C(O)C4O)C(OC)C3O)C(C)O2)C(C)O1 (some centres undefined)	–	1.94% [at 9.29 µM]	–
O=C(O[C@H]1[C@@H]2C[C@@H]3OC[C@](O)([C@@H]1Cl)[C@H]2C(O[C@@H]1O[C@H](CO)[C@@H](O)[C@H](O)[C@H]1O)O3)c1ccc(O)c(O)c1 (some centres undefined)	–	–	inactive [at 17.3 µM]
COc1cc(C)c(C(=O)O[C@H]2[C@@H](OC(C)=O)[C@H](n3ccc(=O)[nH]c3=O)O[C@@H]2CO)c(OC)c1	–	–	inactive [at 17.3 µM]
C[C@H]1CC(=O)Nc2cccc(-c3cnn(C(C)(C)C)c3)c2N1	–	-1.52%	–
NC1CCC(Nc2cc(-c3cccc(NCc4cccc(F)c4)n3)c(Cl)cn2)CC1 (centres undefined)	1160 nM (active)	–	–
O=C(NCc1ccccn1)Nc1nnc(-c2ccco2)o1	–	-3.61%	–
CC12CCC(OC3OC(CO)C(O)C(OC4OC(CO)C(O)C(O)C4O)C3O)CC1CCC1C2CCC2(C)/C(=C3/COC(=O)C3)CCC12O (centres undefined)	–	4.78% [at 17.3 µM]	–
COc1ccc(CCO[C@@H]2O[C@H](CO[C@@H]3OC[C@H](O)[C@H](O)[C@H]3O)[C@@H](O)[C@H](O)[C@H]2O)cc1	–	3.6% [at 17.3 µM]	–
CN(C)C/C=C/C(=O)Nc1cccc(C(=O)Nc2cccc(Nc3ncc(Cl)c(-c4c[nH]c5ccccc45)n3)c2)c1	13000 nM (active)	–	–
C[C@@H]([C@@H](O)c1ccc(O)cc1)N1CCC(O)(c2ccccc2)CC1	–	-8.99%	–
C/C=C(\C)C(=O)O[C@H]1[C@@H](O[C@]2(COC(=O)CC(C)C)O[C@H](COC(=O)C(C)CC)[C@@H](OC(C)=O)[C@@H]2O)O[C@H](COC(C)=O)[C@@H](O)[C@@H]1O (some centres undefined)	–	-6.72% [at 17.3 µM]	–
O=C(O)c1cn(C2CC2)c2cc(N3C[C@@H]4C[C@H]3CN4)c(F)cc2c1=O	–	–	inactive
C=C1C[C@]23C[C@H]1CC[C@H]2[C@@]12CC[C@H](O)[C@@](C)(C(=O)O1)[C@H]2[C@@H]3C(=O)O	–	5%	–
C=CC1C(OC2OC(CO)C(O)C(O)C2O)OC=C(C(=O)OC)C1CC1CC(=O)CC(CCc2ccc(O)cc2)O1 (centres undefined)	–	4.32% [at 17.3 µM]	–
O=C(CO)[C@@H](O)[C@H](O[C@@H]1O[C@H](CO)[C@H](O)[C@H](O)[C@H]1O)[C@H](O)CO	–	3.94%	–
O=C(OC[C@@]1(O)CO[C@@H](O[C@H]2[C@H](Oc3ccc(O)cc3)O[C@H](CO)[C@@H](O)[C@@H]2O)[C@@H]1O)c1ccc(O)cc1	–	1.59% [at 17.3 µM]	–
CC(=O)N[C@@H](C(=O)O[C@H]1CCC(C)(C)[C@@H]2CCC3=C(COC3=O)[C@@]12C)C(C)C	–	-3.92%	–

Structure (SMILES)	Potency	activity change, negative = cytotoxicity	outcome
C=C(C(=O)O)C1CCC2(C)CCC(O)C(C)(O)C2C1 (centres undefined)	–	-8.05%	–
COC(=O)c1c(C)cc(OC(=O)c2c(C)cc(OC)cc2OC)cc1O[C@@H]1O[C@H](CO)[C@@H](O)[C@H](O)[C@H]1O	–	5.65% [at 17.3 µM]	–
CC1=C(C(=O)O)/C(=C/CO[C@@H]2O[C@H](COC(=O)/C=C/c3ccc(O)cc3)[C@@H](O)[C@H](O)[C@H]2O)C(O)C1 (some centres undefined)	–	–	inactive [at 17.3 µM]
CC1OC(OC2C(OC3C(O[C@H]4CC[C@@]5(C)C(CC[C@]6(C)C5C(=O)C=C5C7CC(C)(C)CC(O)[C@]7(C)CC[C@]56C)C4(C)C)OC(C(=O)O)C(O)C3O)OCC(O)C2O)C(O)C(O)C1O (some centres undefined)	–	7.36% [at 9.29 µM]	–
CC(C)=CCC[C@](C)(O[C@@H]1O[C@H](CO)[C@@H](O)[C@H](O)[C@H]1O)[C@H]1CC[C@]2(C)[C@@H]1[C@H](O)CC1[C@@]3(C)CC[C@H](O)C(C)(C)C3[C@@H](O[C@@H]3O[C@H](CO)[C@@H](O)[C@H](O)[C@H]3O)C[C@]12C (some centres undefined)	–	9.51% [at 17.3 µM]	–
CC(=O)OC1C(=O)C2(C)C(O)CC3OCC3(OC(C)=O)C2C(OC(=O)c2ccccc2)C2(O)CC(OC(=O)C(O)C(NC(=O)c3ccccc3)c3ccccc3)C(C)=C1C2(C)C (centres undefined)	1300 nM (active)	–	–
C/C=C/C=C/C(=O)N1CC[C@]23c4ccccc4N[C@H]4N(C)c5cccc6c5[C@@]42CCN([C@H]6C2OC2(C)C)[C@H]13 (some centres undefined)	–	–	inactive [at 17.3 µM]
Cc1nc2ccc(Oc3ccc(F)cc3)cc2c(=O)n1C[C@H]1CCCN(C(C)C)C1	–	-13.1%	–
C[C@H](C/C=C/C(C)(C)O)[C@H]1CC[C@@]2(C)[C@@H]3[C@@H](O[C@@H]4O[C@H](CO)[C@@H](O)[C@H](O)[C@H]4O)C=C4C(CC[C@H](O)C4(C)C)[C@]3(C=O)CC[C@]12C (some centres undefined)	–	9.56% [at 17.3 µM]	–
C=C1C[C@@]23CCC4[C@@](C)(CCC[C@@]4(C)C(=O)OC)C2CC[C@@H]1C3 (some centres undefined)	–	-22%	–
CC1(C)CCC(C)(C)c2cc(C3(c4ccc(C(=O)O)cc4)OCCO3)ccc21	–	9.62%	–
Cc1cc(O)c(-c2ccc([C@@H](C)CN(C)C)cc2)c2c1[nH]c(=O)c1sccc12	82 nM (active)	–	–
C=C1CC[C@H]2[C@@](C)(CCC(O)[C@@]2(C)CO)[C@@H]1CCC1=CCOC1=O (some centres undefined)	–	-20%	–
C=C(C)C1CCC(C)C12CC(O)C1(C)OC1C2OC(=O)C(N)CCC(=O)O (centres undefined)	–	8.63%	–
CCCC(=O)O[C@@H]1[C@@H]2[C@@H](OC(C)=O)[C@]3(C)C(=O)[C@H]4[C@@H](OC(C)=O)C(C)(C)C[C@H]4[C@]3(C)C(=O)[C@@]2(OC(C)=O)C[C@@H]1C	–	-15.9% [at 17.3 µM]	–
CC1(C)CCC2(C(=O)OC3OC(CO)C(O)C(O)C3O)CCC3(C)C(=CCC4C5(C)CCC(OC6OC(C(=O)O)C(OC7OC(CO)C(O)C(O)C7O)C(OC7OC(CO)C(O)C(O)C7O)C6O)C(C)(C)C5CCC43C)C2C1 (centres undefined)	–	4.92% [at 9.29 µM]	–
CC(C)c1cc(C(=O)N2CC[C@H](NC(=O)C3CC3)C2)n[nH]1	–	-8.08%	–
COc1cc2c(cc1OC)N1C(=O)C[C@]34C=CCN5CC[C@@H]2[C@@H](CC3)[C@]514	–	0.578%	–
O=C(O)/C=C/c1ccc(-c2ccc(O)c(C34CC5CC(CC(C5)C3)C4)c2)cc1	580 nM (active)	–	–
